Screening data as filed in PubChem BioAssay.
TROY NFkB inh – TROY signaling inhibition | actives 0.98% (n = 360,000) | Q293 LMP1-TROYcd NF-kB luciferase reporter, 4 h | inhibition, % at 10 µM;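 active = compounds whose plate-normalised and pattern-corrected inhibition of the luciferase reporter signal at the single screening dose is 50% or more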
CF NFkB inh – inhibitors of cystic fibrosis induced NF-kB | KKLEB NF-kB-GFP reporter, PAF-induced, GFP fluorescence overnight | inhibition, % at 5 µM | actives 0.86% (n = 360,000) | AID 588850;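 active = at least 50% inhibition at 5 µM, scaled per plate between neutral and stimulator controls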;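 also: PAF is a Pseudomonas aeruginosa culture filtrate used as stimulus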
Peg3 promoter – reduces Peg3 promoter-driven luciferase expression in HeLa. HeLa PEG-Prom luciferase reporter, luminescence, overnight. inhibition, % at 20 µM. actives 1.7% (n = 360,000). AID 588405;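 active = inhibition of at least 50% at 20 µM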
KKLEB cytotox – CF airway cell cytotoxicity counter-screen. actives 0.36% (n = 360,000). activity change (cytotoxicity), % at 5 µM. AID 602141. KKLEB CF airway cells viability, ATPlite luminescence, overnight; active compounds read low; cells stimulated with P. aeruginosa culture filtrate;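 active = corrected activity change at or below -50% at 5 µM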
HIF-2a block – HIF-2a inhibition; inhibition, % at 18.8 µM; AID 624352; 786-0 RCC cells HIF-2a reporter, luciferase luminescence, overnight; actives 0.72% (n = 360,000);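 active = inhibition of the luminescence signal of 40% or more relative to plate controls, in a single-dose primary screen at 18.75 µM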
TWEAK-Fn14 inh – blocks TWEAK-Fn14 interaction in a reporter cell assay | TWEAK-stimulated Fn14 reporter cells, luciferase luminescence, 8 h | inhibition, % at 10 µM | actives 2% (n = 360,000) | AID 1159606; in the data active = inhibition above about 50%
Large screens that a line does not name were inactive. In the library only some 4% were active in any assay of this set; here they are far more common.

CC(C)NC(=O)C1(C)CN(S(C)(=O)=O)CC(=O)N1CCc1ccc(O)cc1 (stereo not given)	none (no result: TROY NFkB inh, CF NFkB inh, Peg3 promoter, KKLEB cytotox, TWEAK-Fn14 inh)
O=C1C=CC(=O)N1c1ccc2c(c1)Cc1cc(F)ccc1-2	Peg3 promoter 97
CC(C)Sc1nc(-c2ccccc2)cc(=O)[nH]1	none
O=C(c1ccoc1)N1CCN(c2cc(-c3ccncc3)nc3cc(-c4cccc(Cl)c4)nn23)CC1	none
NC(Cc1ccc(Cl)cc1)c1csc(Nc2ccc(C(F)(F)F)cn2)n1 (stereo not given)	Peg3 promoter 100.9
CC(C)(C)NS(=O)(=O)c1cc(C(=O)Nc2sccc2C#N)ccc1Cl	TWEAK-Fn14 inh 51.5
Cc1sc(NC(=O)c2ccccc2)c(C(c2ccccn2)N2CCN(CCO)CC2)c1C (stereo not given)	TROY NFkB inh 77.7, TWEAK-Fn14 inh 65.4
Cc1ccc(NC(=O)COC(=O)Cn2ccc(=O)[nH]c2=O)cc1C	none
COc1ccc(-c2cc3nc(-c4ccccc4)cc(N4CCN(C(=O)c5ccoc5)CC4)n3n2)cc1	Peg3 promoter 54.7
CN(C(=O)COC(=O)c1ccc2ccccc2n1)c1ccccc1	none
COc1ccc(CNc2ccc3c(c2)nc(C)n3C)cc1	TROY NFkB inh 59.7
Cc1sc2ncnc(N3CCC(C(=O)NNC(=O)COc4cccc(C(F)(F)F)c4)CC3)c2c1C	TWEAK-Fn14 inh 56.0
COc1cc2cc(CCCOC(=O)CCCC(=O)O)oc(=O)c2cc1OC	none
Cc1nc2c(C(=O)NCCC(C)C)c[nH]n2c(=O)c1Cl	none
COc1cc(C(=O)Nc2nnc(C(C)(C)C)s2)c([N+](=O)[O-])cc1OC	Peg3 promoter 62.0
Cn1c(N)c(C(=O)CSc2nn(-c3ccc(F)cc3)c(=S)s2)c(=O)n(C)c1=O	TWEAK-Fn14 inh 59.5
Cc1ccc(NC(=O)COc2ccccc2CNC(C)(C)CC(C)(C)C)cc1	Peg3 promoter 74.5
Oc1ccc(N=Nc2n[nH]c(-c3ccc(Cl)cc3)n2)cc1	Peg3 promoter 77.7
O=C1c2ccccc2NC(c2ccc3c(c2)OCO3)N1O (stereo not given)	none
O=C(COc1ccc(CO)cc1Cl)Nc1ccc(F)cc1	TWEAK-Fn14 inh 62.8
NC(Cc1ccc(C(F)(F)F)cc1)c1csc(Nc2nncc3ccccc23)n1 (stereo not given)	Peg3 promoter 94
CC(C)c1ccc(OCc2ccc(C(=O)N(C)C)o2)cc1	none
Cc1cc(C)n(-c2ccc([N+](=O)[O-])cc2)n1	Peg3 promoter 106.7
COc1ccc(CCNc2oc(COc3ccccc3Cl)nc2C#N)cc1OC	TROY NFkB inh 51.7
COc1ccccc1N1CCN(C(=O)c2cc(-c3ccc(F)cc3)[nH]c2C)CC1	none
C[C@@H](NC(=O)[C@@H]1CCCN1C(=O)[C@@H]1CCCN1C(=O)c1cccs1)c1ccccc1	none (no result: CF NFkB inh, Peg3 promoter, KKLEB cytotox)
O=C(/C=C/c1ccccc1)Nc1cc(NC(=O)/C=C/c2ccccc2)cc(C(=O)O)c1	none
Cc1cc(N2CCN(C(C(=O)NC3CCCC3)c3ccc(F)cc3)CC2)c2ccccc2n1 (stereo not given)	none (no result: TROY NFkB inh, CF NFkB inh, Peg3 promoter, KKLEB cytotox, TWEAK-Fn14 inh)
CN(C(=O)c1cc(S(=O)(=O)N2CCCCC2)c[nH]1)C1CCCCC1	none
CC1(C)Oc2ccc(NC(=O)C3COc4ccccc4O3)cc2O1 (stereo not given)	TROY NFkB inh 54
CCOC(=O)N1CCN(C(=O)C[C@@H]2C[C@@]3(C(=O)OC)CC(C)(C)CC=C3N(Cc3ccccc3)C2=O)CC1	none (no result: TROY NFkB inh, CF NFkB inh, Peg3 promoter, KKLEB cytotox, TWEAK-Fn14 inh)
CC(=O)N(CCCN(C)C)CCC(C)CCC=C(C)C (stereo not given)	none
N#CC1=C(N)NC(SCc2ccc(Cl)cc2)=C(C#N)C12CCCCC2	none
Cc1ccc(-c2nc3cnccn3c2Nc2c(C)cccc2C)o1	Peg3 promoter 101.7
O=C1CCC(C(=O)OCC(=O)c2ccccc2)N1 (stereo not given)	none
CN(C)CCNc1nc(Oc2cccc(F)c2)c2sccc2n1	none
Cc1cc(/C=N/NC(=O)c2ccncc2)c(C)n1-c1ccccc1	none
O=C(CC1CS(=O)(=O)CC1CC(=O)Nc1ccc2c(c1)OCCO2)Nc1ccc2c(c1)OCCO2 (stereo not given)	TWEAK-Fn14 inh 91.3
COc1cc(/C=C/C(=O)c2cccc([N+](=O)[O-])c2)cc(OC)c1OC	Peg3 promoter 105.2
CN(C)c1ccc(N=Nc2cccc3ccoc23)cc1	none
COc1ccc(S(N)(=O)=O)cc1C(=O)OCC(=O)N1CC(=O)Nc2ccccc21	none
N#C/C(=C\C=C\c1ccccc1)C(=O)NCc1ccco1	Peg3 promoter 53
O=C(N/N=C\c1ccc([N+](=O)[O-])s1)c1cncc(Br)c1	Peg3 promoter 63, TWEAK-Fn14 inh 53
Cc1ccc(C(=O)O/N=C(\N)c2ccccn2)cc1C	TROY NFkB inh 80.9, Peg3 promoter 76.0, TWEAK-Fn14 inh 99.0
COc1ccc(OC(=O)N2C/C(=C/c3ccccc3)C(=O)/C(=C\c3ccccc3)C2)cc1	CF NFkB inh 64.3, Peg3 promoter 104.7, HIF-2a block 59.5, TWEAK-Fn14 inh 89.7
CN(C)c1ncnc2[nH]ncc12	none
CCCCCCC[C@@H](C/C=C/CCC(=O)N(C)C/C(=C/Cl)C/C(=C\C(=O)N1CC(OC)=CC1=O)OC)OC	CF NFkB inh 54.4, KKLEB cytotox -60.8
CC(=O)N1CCn2c3c(c4cc(C)ccc42)CCCC31 (stereo not given)	none
O=C1C(N2CCOCC2)=C(n2nnc3ccccc32)C(=O)c2ccccc21	CF NFkB inh 86.3, Peg3 promoter 98.5
CC(NC(=O)c1cccc(S(=O)(=O)N2CCN(Cc3ccccc3)CC2)c1)c1ccc(Br)cc1 (stereo not given)	none
COCC(C)n1c(C)cc(C(=O)COC(=O)CNC(=O)c2ccccc2)c1C (stereo not given)	none
CC(C)(C)n1nc(Cc2cccc3ccccc23)c2c(N)ncnc21	CF NFkB inh 50.4
CCC(C)(C)C1CCc2c(sc(NC(=O)c3ccccc3C(=O)O)c2C#N)C1 (stereo not given)	TROY NFkB inh 71.7
c1ccc(Nc2nc(NCc3ccco3)c3ccccc3n2)cc1	TWEAK-Fn14 inh 52
Cc1ccc(-c2nc3ncccn3c2Nc2ccccc2C)o1	none
CC(O)(c1ccc(F)c(F)c1)c1nc(-c2cnc3ccccc3c2)cs1 (stereo not given)	TWEAK-Fn14 inh 55
CCC(=O)N1c2ccccc2NC2=C(C(=O)CC(C)(C)C2)C1c1ccc(O)c(OC)c1 (stereo not given)	none
OC[C@@H]1CN(Cc2ccc3c(c2)OCO3)C[C@H](n2cnc3c(N4CCOCC4)ncnc32)O1	none
Cc1cc(O)cc(O)c1-c1onc(C(F)(F)F)c1-c1cscn1	TWEAK-Fn14 inh 52.1 (no result: TROY NFkB inh)
Cc1cc(C)c(O)c(NC(=S)NC(=O)Cc2ccccc2)c1	TWEAK-Fn14 inh 71.7
c1ccc(CNc2nc(NCc3cccs3)nc3ccsc23)cc1	TROY NFkB inh 61.4
O=C1NC[C@H](CCCCN2C[C@H](Cc3ccc(O)cc3)N(CCc3ccccc3)C(=O)C2=O)N(CC2CCCCC2)C1=O	none (no result: CF NFkB inh, Peg3 promoter, KKLEB cytotox)
Cc1nn(-c2ccccc2)nc1C(=O)Nc1nnc(C(F)(F)F)s1	TROY NFkB inh 52.1
CC(=O)OC1CCC2C3CCC4OC(=O)CCC4C3CCC12C (stereo not given)	none
